Results on 25 compounds are retold here after PubChem BioAssay (NCATS).

SMILES strings stand for the structures. Potency and affinity values are given separately. Unmarked numbers belong to inactive results. No rule for the calls is given here.
Also: 0% is about no effect.

The conditions of this assay: Ebola virus entry assay, green fluorescence channel.
As to `CN(C)C/C=C(/c1ccc(Br)cc1)c1cccnc1`, the efficacy is 51.4%.

On to `CCN1C(=O)c2ccccc2C1Nc1ccc(OCCN2CCCCC2)cc1` (stereo not given), for which the efficacy is 33.9%.

Turning to `COc1ccc(CCN(C)CCCC(C#N)(c2cc(OC)c(OC)c(OC)c2)C(C)C)cc1OC` (stereo not given), the efficacy is 75%.

Take `O=C(OCC(O)CO)c1ccccc1Nc1ccnc2cc(Cl)ccc12` (stereo not given): the efficacy is 41.9%.

On to `CN(C)CCOC(c1ccccc1)c1ccccc1`, for which the efficacy is 60.8%.

Consider `CN1CCN(C2=Nc3cc(F)ccc3Cc3ccccc32)CC1`, for which the efficacy was 49.4%.

Consider `Cc1c(C)c2c(c(C)c1OC(=O)CCC(=O)OCCO)CC[C@@](C)(CCC[C@H](C)CCC[C@H](C)CCCC(C)C)O2`, for which the efficacy was -73.4%.

`CCCCCN=C(N)N/N=C/c1c[nH]c2ccc(OC)cc12`: the efficacy was -150%.

Consider `CC(NCCC(c1ccccc1)c1ccccc1)c1ccccc1` (stereo not given), for which the efficacy is -189%.

For the compound `CCCCCCCCCCCCCCCCCCNC(=O)OC1CCN(C(=O)OC[C@H](COC(=O)N(Cc2cccc[n+]2CC)C(=O)c2ccccc2OC)OC)CC1`, the efficacy is -117%.

As for `O=c1c(-c2ccccc2)c1-c1ccccc1`, the efficacy is 22%.

For the compound `CCN(CC)CCOc1ccc(C(O)(Cc2ccc(Cl)cc2)c2ccc(C)cc2)cc1` (stereo not given), the efficacy is -145%.

For `C#C[C@]1(O)CC[C@H]2[C@@H]3[C@H](C)CC4=C(CCC(=O)C4)[C@H]3CC[C@@]21C`, the efficacy is 42.7%.

As for `CN(C)CCCSc1ccccc1NC(=O)/C=C/c1ccccc1`, the efficacy is 79.5%.

Regarding `C=CCc1ccccc1OCC(O)CNC(C)C` (stereo not given), the efficacy was 42.4%.

Turning to `Cc1cc(O)c(C(C)C)cc1Cl`, the efficacy is -25.5%.

Turning to `CCCCOc1ccc(C(=O)CCN2CCCCC2)cc1`, the efficacy was 94.7%.

`Cc1cccc(N(C)C(=S)Oc2ccc3c(c2)CCC3)c1`: the efficacy is 64.2%.

Turning to `CCCCCCCCOc1ccccc1C(=O)Nc1ccc(C(=O)OCC[N+](C)(CC)CC)cc1`, the efficacy is -202%.

As for `CCCCCCCCNC(C)C(O)c1ccc(SC(C)C)cc1` (stereo not given), the efficacy is 48.4%.

In the case of `O=C(CCN1CCN2CCCC2C1)N1c2ccccc2Sc2ccc(Cl)cc21` (stereo not given), the efficacy was 163%.

`O[C@@H](COc1cccc2ncccc12)CN1CCN(C2c3ccccc3[C@@H]3[C@H](c4ccccc42)C3(F)F)CC1` (stereo not given in full): the efficacy was 34.8%.

`CCCCN(CCCC)CCC(O)c1cc2c(Cl)cc(Cl)cc2c2cc(C(F)(F)F)ccc12` (stereo not given): the efficacy is 131%.

In the case of `CCN(CC)CCNc1ccc(CO)c2sc3ccccc3c(=O)c12`, the efficacy is 47.9%.

Take `CCN1CCCC(OC(=O)C(c2ccccc2)c2ccccc2)C1` (stereo not given): the efficacy is 26.3%.
